Activity calls are given as the source filed them. The calls were made as follows: active = hit-call score of the fitted dose curve at least 0.9, where 1 is the maximum; inactive = score below 0.9.
Biological target: Muscarinic acetylcholine receptor M1 (Homo sapiens) (UniProt P11229)
Assay: ERF_FR_GPCR_hCHRM1: Eurofins (ERF) G Protein-Coupled Receptor (GPCR) Radioligand Binding LeadHunter Assay for human Muscarinic Acetylcholine Receptor M1 Antagonism, conducted at France lab site
Description: ERF_FR_GPCR_hCHRM1 is a biochemical, single-readout assay that uses extracted gene-proteins in a cell-free assay. Measurements were taken 1 hour after chemical dosing in a 96-well plate. See M1 Human Acetylcholine (Muscarinic) GPCR Binding (Antagonist Radioligand) Assay, Cerep.ERF_FR_GPCR_hCHRM1 is an assay component calculated from the ERF_FR_GPCR_hCHRM1 assay. It is designed to measure radioligand binding using a type of binding reporter as detected by scintillation counting with radiometry technology.Data from the assay component ERF_FR_GPCR_hCHRM1 was analyzed at the assay endpoint, ERF_FR_GPCR_hCHRM1, in the positive analysis fitting direction relative to DMSO as the negative control and baseline of activity. Using a type of binding reporter, loss-of-signal activity can be used to understand changes in binding as they relate to gene CHRM1. To generalize the intended target to other relatable targets, this assay endpoint is annotated to the gpcr intended target family, where the subfamily is acetylcholine (Muscarinic).
Human cells are incubated for 60 minutes at room temprature with [3H]pirenzepine ligand (2 nM) and pirenzepine as control inhibitor.Test Sample Requirements: Minimum for 1) Screen: 60 ul of 10 mM stock -OR- 1 mg (pre-weighed) for 10 uM final testing. 2) Dose Response: 90 ul of 10 mM stock -OR- 1 mg (pre-weighed) for a top concentration at 10 uM.

Chain of Muscarinic acetylcholine receptor M1 (Homo sapiens) (P11229 whole entry, looked up): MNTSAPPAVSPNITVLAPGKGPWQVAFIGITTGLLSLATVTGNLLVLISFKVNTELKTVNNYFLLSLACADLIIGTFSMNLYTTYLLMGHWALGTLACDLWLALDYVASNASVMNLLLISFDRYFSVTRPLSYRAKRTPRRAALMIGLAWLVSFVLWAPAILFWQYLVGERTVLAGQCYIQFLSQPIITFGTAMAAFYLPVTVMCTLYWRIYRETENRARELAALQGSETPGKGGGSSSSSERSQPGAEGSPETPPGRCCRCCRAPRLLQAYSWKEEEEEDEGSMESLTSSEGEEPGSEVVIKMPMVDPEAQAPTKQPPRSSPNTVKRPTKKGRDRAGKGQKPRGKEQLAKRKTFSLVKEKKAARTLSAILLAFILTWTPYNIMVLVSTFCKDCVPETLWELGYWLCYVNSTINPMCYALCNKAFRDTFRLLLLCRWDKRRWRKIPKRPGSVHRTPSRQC

Compound	AC50
O=C(/C=C/c1ccc(O)cc1)CC(=O)/C=C/c1ccc(O)cc1	5 µM (active)

Reference: PubChem BioAssay AID2284153 (EPA ToxCast)
